Bioassay records: PubChem BioAssay, National Center for Advancing Translational Sciences (NCATS)
A selection: hits, their analogues and other compounds. The true share with any hit is near 3.8%.
A549 tox: A549 cytotoxicity, counter-screen for Nrf2 inhibitors; A549 ARE-Fluc cells, CellTiter-Fluor viability, 18-24 h; Potency, µM (doses to about 46 µM), usual class: inhibitors; actives 0.16% (n = 390,000); AID 504648
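Cytotoxicity counterscreen: CellTiter-Fluor fluorescence was measured in A549 ARE_Fluc cells after 18-24 h of compound exposure in a concentration series. The subsequent BugLite luminescent read reports ARE-luciferase activity.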
ATXN viability: viability counter-screen for ATXN expression inhibitors; Potency, µM (titrated, usually from 56.7 µM), hits mostly cytotoxic; S2 cells (HEK-293 line with an ATXN2-luciferase reporter) viability, CellTiter-Fluor protease fluorescence, 24 h; AID 651635; actives 0.49% (n = 400,000); also: nearly all actives have a fitted effect of over 40% in size
Nrf2 inh: inhibitors of Nrf2 signaling | A549 ARE-Fluc reporter, luciferase luminescence, 18-24 h | Potency, µM (highest dose often 46 µM), hits mostly inhibitors | AID 504444 | actives 2.1% (n = 360,000); also: nearly all actives have a fitted effect of over 60% in size
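Reporter: ARE-Fluc in A549. Exposure: 18-24 h, 37 °C, 5% CO2, 5% FBS OPTI-MEM. Readouts: fluorescent cytotoxicity (CellTiter-Fluor), then luminescent Nrf2 signal after BugLite.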
ATXN2 expr inh: reduces ATXN2 reporter expression in HEK-293 cells; actives 0.72% (n = 360,000); Potency, µM (highest dose often 57 µM), usual class: inhibitors; HEK-293 ATXN2-luciferase reporter, luminescence, 24 h; AID 1745845; also: nearly all actives have a fitted effect of over 55% in size
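ATXN2-luciferase reporter cells (luciferase flanked by upstream and downstream ATXN2 gene portions) were treated 24 h at 37 °C with compounds at up to 57 uM. SteadyGlo luminescence gave expression; GF-AFC fluorescence gave viability.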
TGFb SMAD3 inh: inhibitors of TGF-b signaling. HepG2 CAGA-GFP TGF-b/SMAD3 reporter, GFP fluorescence, 18 h; TGF-beta stimulated, 500 pg/mL final. Potency, µM (doses to about 46.1 µM), actives largely listed as inhibitors. actives 1.2% (n = 410,000); also: nearly all actives have a fitted effect of over 65% in size
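Read-out: total well GFP (ex488/em500-530) summed from mean per-cell fluorescence. Cells: HEPG2 CAGA-GFP, 1% FBS DMEM, 18 h at 37 degrees C with 500 pg/mL final TGF-beta. Unstimulated wells served as the full-inhibition control; stimulated DMSO wells = 0%.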
HepG2 tox: HepG2 cytotoxicity, counter-screen for TGF-b inhibitors; HepG2 CAGA-GFP viability, ATP luminescence, 18 h; Potency, µM (doses to about 46.1 µM), most hits filed as cytotoxic; actives 0.76% (n = 410,000)
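CellTiter-Glo luminescence gave cytotoxicity after 18 hours at 37 degrees C. The cells were HepG2 CAGA-GFP in 1% FBS DMEM, stimulated with 500 pg/mL TGF-beta after compound addition. %Activity was normalised to no-cell wells (complete cell-killing) and DMSO (no toxicity), and curves were fitted and classified.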
Hits are given with their value; – = inactive; ? = inconclusive; · = no result shown. Calls follow the shape of the dose curve; as a rule, active = well fitted curve in the direction sought with a large enough effect; inconclusive = small, poorly fitted or top-dose-only effect, or another doubt; inactive = no such curve, though single readings can be large; an effect the other way counts as inactive or inconclusive.

SMILES | A549 tox | ATXN viability | Nrf2 inh | ATXN2 expr inh | TGFb SMAD3 inh | HepG2 tox
N#C/C(=C\C=C\c1ccccc1[N+](=O)[O-])C(=O)NCc1ccccc1 | – | ? | ? | 28µM | 13µM | –
C#CCOCCOCCOCCNc1nc(N2CCN(C(=O)CCCCCCCCCCNC(=O)Cn3cc(CCCCCN)nn3)CC2)nc(N2CCN(C(=O)CCCCCCCCCCNC(=O)[C@H]([C@@H](C)CC)n3cc(CCCCCN)nn3)CC2)n1 | ? | 22µM | ? | ? | ? | –
COc1ccc(Cn2c(=O)[nH]c3cc(C(=O)N4CCN(c5ccccc5OC)CC4)ccc3c2=O)cc1 | – | – | 20.6µM | – | – | –
CNc1oc(-c2cccs2)nc1S(=O)(=O)c1ccccc1 | – | – | – | – | – | –
COc1ccc(C(=O)Nc2cc(OC)c(NC(=O)Nc3ccccc3)cc2OC)cc1 | · | ? | · | · | – | –
CCC(=O)c1ccc(OCC(=O)NCC2(N3CCCCC3)CCCCC2)cc1 | – | – | – | · | – | –
c1ccc2c(c1)C1=NCCN1c1ccccc1-2 | · | – | · | · | 10µM | –
CCc1ccc(NC(=O)CC2C(=O)N(c3cccc(OC)c3)C(=O)N2Cc2ccc(F)cc2)cc1 (stereo not given) | – | · | – | · | ? | –
CCN1/C(=C/C=C/c2oc3ccc(-c4ccccc4)cc3[n+]2CC)Oc2ccc(-c3ccccc3)cc21 | 15µM | · | 5.8µM | 9.5µM | – | –
COc1ccc(C(C)(NC(C)=O)c2nc(-c3ccccc3OC)cs2)cc1 (stereo not given) | · | – | · | – | – | –
Cn1c(=O)c2c(nc(NCc3ccc4c(c3)OCO4)n2Cc2ccccc2)n(C)c1=O | ? | – | · | – | – | –
CC(C)n1cnc2c(NCc3ccccc3)nc(NCc3ccccc3)nc21 | – | – | – | – | ? | –
O=C(Cn1cnc2nc3c(cc2c1=O)CCCC3)Nc1ccc(F)cc1Cl | – | – | · | – | – | –
Nc1ccn([C@@H]2O[C@H](CO)[C@@H](O)C2(F)F)c(=O)n1 | · | ? | · | 32µM | · | ·
Cc1cc(Nc2cccc(Cl)c2)nc(NCc2ccccc2)n1 | ? | ? | ? | – | 18µM | –
CN(C)c1nc(N)nc(CSc2nnnn2-c2ccc(F)cc2)n1 | – | – | – | – | – | –
CCCCCn1c(=O)[nH]c2cc(C(=O)Nc3ccc(OC)cc3)ccc2c1=O | – | – | – | – | – | –
CN(C(=O)c1cccc(NC(=O)Cc2ccc(NC(=O)C3CCCN(C(=O)CCc4ccccc4)C3)cc2)c1)C1CC1 (stereo not given) | – | – | ? | – | – | –
O=C(NCCCN1CCN(c2cccc(Cl)c2)CC1)c1cnn(-c2ccc(F)cc2)c1-n1cccc1 | – | ? | – | 35µM | ? | 10µM
COc1ccc2nc(NC(=O)c3ccccc3C(=O)O)sc2c1 | – | – | – | – | – | –
O=[N+]([O-])c1ccc(-c2cc3ccccc3[nH]2)cc1 | · | · | · | · | – | –
O=C(CC(=O)c1ccccc1)Nc1ccccc1C(F)(F)F | – | – | 16µM | – | – | –
O=C(Nc1cccc(NC(=O)c2cncc(Br)c2)c1)c1cncc(Br)c1 | – | – | 8.2µM | – | ? | –
Cc1ccc(C(=O)CC2(O)C(=O)N(Cc3ccccc3)c3ccc(Br)cc32)cc1 (stereo not given) | ? | · | · | · | ? | –
CC(C)CCNC(=O)CN1C(=O)c2cccnc2Oc2ccccc21 | – | · | – | · | · | –
SMILES | A549 tox | ATXN viability | Nrf2 inh | ATXN2 expr inh | TGFb SMAD3 inh | HepG2 tox
CC(C)(C)OC(=O)[C@H](Cc1ccccc1)NC(=O)c1[nH]cnc1C(=O)Nc1ccc(Cl)cc1 | – | · | ? | ? | ? | 15.8µM
COc1ccc2cc1Oc1ccc(cc1)C[C@H]1c3c(cc(OC)c4c3Oc3c(ccc5c3[C@H](C2)N(C)CC5)O4)CCN1C | ? | ? | – | – | – | –
CC(C)N(C(=O)[C@H]1C[C@H](CC(=O)NCc2ccco2)C(=O)N2CCc3c([nH]c4ccc(Cl)cc34)[C@]12C)C(C)C | ? | ? | ? | – | 11µM | –
Cc1ccc2nc(CSc3nc(C)ccc3C#N)[nH]c2c1 | – | · | · | 2.2µM | – | –
O=C(Nc1cccc(Cl)c1N1CCCC1)c1ccc([N+](=O)[O-])o1 | – | – | ? | – | – | –
COC(=O)C(C(=O)OC)C(CC(=O)c1ccc(C)cc1)c1cc(OC)c(OC)c(OC)c1 (stereo not given) | – | – | – | – | – | –
COc1ccc2[nH]cc(CCNC(=O)c3cnn(-c4ccccc4Cl)c3C3CCN(C(=O)OC(C)(C)C)CC3)c2c1 | ? | · | ? | · | ? | –
Cc1[nH]n(-c2nc(-c3ccc(Cl)cc3)cs2)c(=O)c1N=Nc1ccc(O)cc1 | 14.6µM | · | ? | ? | – | –
NNc1nc(-c2ccccc2)cc(-c2ccccc2)n1 | – | ? | 9.2µM | ? | – | –
CC(=O)N1CCc2c(sc3c2c(=O)n(Cc2ccccc2)c(=O)n3Cc2cccc(Cl)c2)C1 | – | – | 21µM | – | – | –
O=C(Nc1nnc(C2CC2)s1)C1Cc2ccccc2CN1C(=O)c1ccco1 (stereo not given) | – | ? | – | – | – | –
Fc1ccccc1C1c2cccn2CCN1C(=S)Nc1cccc(Br)c1 (stereo not given) | – | – | – | · | – | –
Cc1ccccc1NC1=C/C(=N\S(=O)(=O)c2cccs2)c2ccccc2C1=O | ? | 6.3µM | ? | 7.9µM | ? | 3.2µM
Cc1cccc(N2CCN(C(=O)Cn3cnc4c3c(=O)n(C)c(=O)n4C)CC2)c1C | – | ? | – | – | – | –
CC12CCC=CC1C(c1cccc(Br)c1)N(Cc1ccccc1)C2=O (stereo not given) | – | · | ? | · | 13µM | –
COc1cccc(Cn2nnc(C(=O)Nc3cc(C)ccc3OC)c2N)c1 | – | ? | – | ? | ? | –
COc1ccc(-n2c(C)cc(C3=NNC(=NC4CC4)SC3)c2C)cc1 | – | – | ? | – | ? | –
Cc1ccc(S(=O)(=O)N2CCN(C(=O)COC(=O)/C=C/c3ccc(OC(F)F)cc3)CC2)cc1 | – | – | – | – | – | –
Cc1ccc(S(=O)(=O)Nc2ccc(SC(F)F)cc2)c(C)c1 | – | ? | – | – | 13µM | –
C=CCN(C(=O)CSc1nc2c(sc3ccccc32)c(=O)n1CCN(CC)CC)c1ccccc1 | ? | ? | – | ? | 18µM | –
CCc1ccc(NC(=O)C2CCN(S(=O)(=O)c3ccc4c(c3)N(C(C)=O)CCO4)CC2)cc1 | – | – | 23µM | · | – | –
O=C1C(Nc2ccccc2)=C(N2CCCCC2)C(=O)c2ccccc21 | – | ? | – | – | – | –
Cc1cn([C@H]2C[C@H](O)[C@@H](/C=C/C(=O)NCc3ccc4c(c3)OCO4)O2)c(=O)[nH]c1=O | · | – | · | – | – | –
Cc1cc(C2=NNC(=NC3CC3)SC2)c(C)n1-c1ccccc1 | – | – | 6.51µM | · | ? | –
CCc1nc2c(OCC3CCCCC3)cccn2c1N(C)C(=O)c1ccc(C)cc1 | · | 28µM | · | – | ? | –
O=C1CCc2cc(S(=O)(=O)Nc3ccc4ccccc4c3)ccc2N1 | – | · | ? | · | · | ·
O=C(CSCC(=O)Nc1ccccc1)N/N=C/c1c(O)ccc2ccccc12 | – | – | · | 3.16µM | – | –
CC(=O)NC(C)c1cc(Cl)c2cccnc2c1O (stereo not given) | – | 6.31µM | – | 7.94µM | 7.08µM | 8.91µM
